Results: PubChem BioAssay (NCATS)
Records with an inconclusive call do not appear. Entries that show only a call come without a potency. Calls of active or inactive are those of the source. Calls follow the shape of the dose curve; as a rule, active = well fitted curve in the direction sought with a large enough effect; inconclusive = small, poorly fitted or top-dose-only effect, or another doubt; inactive = no such curve, though single readings can be large; an effect the other way counts as inactive or inconclusive.

test system: not listed separately; test: qHTS for differential inhibitors of proliferation of Plasmodium falciparum line HB3 (AID 1886); conditions: Potency: Plasmodium falciparum HB3 proliferation inhibition; series mostly up to 28.7 µM;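 also: parasites grown with compound for 72 h before SYBR Green readout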

Structure (SMILES) | Potency
Cc1[nH]c(=O)c(C#N)cc1-c1ccc2nccn2c1 | inactive
O=c1n(CCCN2CCN(c3cccc(Cl)c3)CC2)nc2ccccn12 | inactive
Clc1cccc(Cl)c1NC1=NCCN1 | inactive
N[C@@H]1CONC1=O | inactive
c1ccc([C@H]2CN3CCSC3=N2)cc1 | inactive
CC(C[N+](C)(C)C)OC(N)=O (stereo not given) | inactive
NS(=O)(=O)c1cc2c(cc1Cl)NC=NS2(=O)=O | inactive
NC[C@H](O)c1ccc(O)c(O)c1 | inactive
Nc1nc2ccc(OC(F)(F)F)cc2s1 | inactive
Nc1nc2c(ncn2COCCO)c(=O)[nH]1 | inactive
Cc1oncc1C(=O)Nc1ccc(C(F)(F)F)cc1 | inactive
CC(C)NCC(O)COc1ccc(COCCOC(C)C)cc1 (stereo not given) | inactive
CC(C)(Sc1ccc(CCN(CCCCC2CCCCC2)C(=O)NC2CCCCC2)cc1)C(=O)O | inactive

target: Ferritin light chain (Equus caballus) (UniProt P02791); test: qHTS Validation Assay for Identification of Novel General Anesthetics (AID 2323); conditions: horse apoferritin, anesthetic-site fluorescent probe displacement; series mostly up to 76.9 µM
Sequence (P02791 2-175 limits assumed): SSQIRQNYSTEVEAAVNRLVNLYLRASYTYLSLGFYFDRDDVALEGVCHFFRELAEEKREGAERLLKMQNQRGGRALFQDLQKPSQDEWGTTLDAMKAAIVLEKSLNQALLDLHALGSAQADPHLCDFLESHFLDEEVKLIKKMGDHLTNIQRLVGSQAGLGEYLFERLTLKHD
Method in brief: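 Apoferritin from horse spleen (10 uM) was mixed with 1-aminoanthracene at 50% saturation in PBS, then compounds were added. After 10 min at room temperature, fluorescence was read (ex 380 nm, em 535 nm) and normalized to free-probe and complex controls.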

Structure (SMILES) | outcome
Cc1[nH]c(=O)c(C#N)cc1-c1ccc2nccn2c1 | inactive
O=c1n(CCCN2CCN(c3cccc(Cl)c3)CC2)nc2ccccn12 | inactive
Clc1cccc(Cl)c1NC1=NCCN1 | inactive
N[C@@H]1CONC1=O | inactive
CC(C[N+](C)(C)C)OC(N)=O (stereo not given) | inactive
NS(=O)(=O)c1cc2c(cc1Cl)NC=NS2(=O)=O | inactive
CCCC(CCC)C(=O)O | inactive
NC[C@H](O)c1ccc(O)c(O)c1 | inactive
CC(C)(C)NCC(O)c1ccc(O)c(CO)c1 (stereo not given) | inactive
Nc1nc2ccc(OC(F)(F)F)cc2s1 | inactive
O=C1CCc2cc(OCCCCc3nnnn3C3CCCCC3)ccc2N1 | inactive
Nc1nc2c(ncn2COCCO)c(=O)[nH]1 | inactive
Cn1cnc([N+](=O)[O-])c1Sc1ncnc2nc[nH]c12 | inactive
Cc1oncc1C(=O)Nc1ccc(C(F)(F)F)cc1 | inactive
Cc1ccc(N(CC2=NCCN2)c2cccc(O)c2)cc1 | inactive
CC(C)NCC(O)COc1ccc(COCCOC(C)C)cc1 (stereo not given) | inactive
NNCCc1ccccc1 | inactive

target: ATP-dependent DNA helicase Q1 (Homo sapiens) (UniProt P46063); test: qHTS Validation Assay for Inhibitors of RecQ-Like Dna Helicase 1 (RECQ1) (AID 2353); conditions: recombinant RECQ1 helicase DNA unwinding assay; series mostly up to 25.6 µM
Sequence (P46063 whole entry, looked up): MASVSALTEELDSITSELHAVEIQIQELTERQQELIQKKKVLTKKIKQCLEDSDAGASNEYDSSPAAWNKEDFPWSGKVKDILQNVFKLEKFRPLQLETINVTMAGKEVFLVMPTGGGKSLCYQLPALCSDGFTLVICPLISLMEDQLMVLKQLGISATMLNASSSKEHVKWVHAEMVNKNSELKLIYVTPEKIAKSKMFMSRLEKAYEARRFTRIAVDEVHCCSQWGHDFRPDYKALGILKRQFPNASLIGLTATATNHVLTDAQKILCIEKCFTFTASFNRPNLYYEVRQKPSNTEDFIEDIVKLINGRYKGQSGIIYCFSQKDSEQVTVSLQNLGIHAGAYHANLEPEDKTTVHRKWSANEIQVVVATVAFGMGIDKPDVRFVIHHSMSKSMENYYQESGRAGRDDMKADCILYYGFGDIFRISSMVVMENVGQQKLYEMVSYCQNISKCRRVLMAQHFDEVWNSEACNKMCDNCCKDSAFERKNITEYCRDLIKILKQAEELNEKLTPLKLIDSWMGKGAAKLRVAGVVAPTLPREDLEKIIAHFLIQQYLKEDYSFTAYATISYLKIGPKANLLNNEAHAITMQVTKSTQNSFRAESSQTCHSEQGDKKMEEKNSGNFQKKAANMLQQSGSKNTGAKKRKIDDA
Method in brief: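 50 nM RECQ1T1 preincubated 15 min with compound in Tris pH 8.0 buffer with MgCl2, DTT, Tween-20 and 2.5 ug/ml poly(dI-dC); started with 200 nM TAMRA/BHQ-2 forked duplex and 2 mM ATP. Unwinding read as fluorescence (525/598 nm), two reads 2 h apart.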

Structure (SMILES) | outcome
NC(N)=NC(=O)c1nc(Cl)c(N)nc1N | inactive
Cc1[nH]c(=O)c(C#N)cc1-c1ccc2nccn2c1 | inactive
O=c1n(CCCN2CCN(c3cccc(Cl)c3)CC2)nc2ccccn12 | inactive
Clc1cccc(Cl)c1NC1=NCCN1 | inactive
N[C@@H]1CONC1=O | inactive
c1ccc([C@H]2CN3CCSC3=N2)cc1 | inactive
CC(C[N+](C)(C)C)OC(N)=O (stereo not given) | inactive
NS(=O)(=O)c1cc2c(cc1Cl)NC=NS2(=O)=O | inactive
CCCC(CCC)C(=O)O | inactive
NC[C@H](O)c1ccc(O)c(O)c1 | inactive
CC(C)(C)NCC(O)c1ccc(O)c(CO)c1 (stereo not given) | inactive
Nc1nc2ccc(OC(F)(F)F)cc2s1 | inactive
O=C1CCc2cc(OCCCCc3nnnn3C3CCCCC3)ccc2N1 | inactive
Nc1nc2c(ncn2COCCO)c(=O)[nH]1 | inactive
Cn1cnc([N+](=O)[O-])c1Sc1ncnc2nc[nH]c12 | inactive
Cc1oncc1C(=O)Nc1ccc(C(F)(F)F)cc1 | inactive
Cc1ccc(N(CC2=NCCN2)c2cccc(O)c2)cc1 | inactive
CC(C)NCC(O)COc1ccc(COCCOC(C)C)cc1 (stereo not given) | inactive
NNCCc1ccccc1 | inactive

target: RecQ-like DNA helicase BLM (Homo sapiens) (UniProt P54132); test: qHTS Validation Assay for Inhibitors of Bloom's syndrome helicase (BLM) (AID 2364); conditions: BLM helicase DNA unwinding, fluorescence, in vitro; series mostly up to 57.1 µM; also: potency is read from the fitted curve at half-maximal effect
Sequence (P54132 whole entry, looked up): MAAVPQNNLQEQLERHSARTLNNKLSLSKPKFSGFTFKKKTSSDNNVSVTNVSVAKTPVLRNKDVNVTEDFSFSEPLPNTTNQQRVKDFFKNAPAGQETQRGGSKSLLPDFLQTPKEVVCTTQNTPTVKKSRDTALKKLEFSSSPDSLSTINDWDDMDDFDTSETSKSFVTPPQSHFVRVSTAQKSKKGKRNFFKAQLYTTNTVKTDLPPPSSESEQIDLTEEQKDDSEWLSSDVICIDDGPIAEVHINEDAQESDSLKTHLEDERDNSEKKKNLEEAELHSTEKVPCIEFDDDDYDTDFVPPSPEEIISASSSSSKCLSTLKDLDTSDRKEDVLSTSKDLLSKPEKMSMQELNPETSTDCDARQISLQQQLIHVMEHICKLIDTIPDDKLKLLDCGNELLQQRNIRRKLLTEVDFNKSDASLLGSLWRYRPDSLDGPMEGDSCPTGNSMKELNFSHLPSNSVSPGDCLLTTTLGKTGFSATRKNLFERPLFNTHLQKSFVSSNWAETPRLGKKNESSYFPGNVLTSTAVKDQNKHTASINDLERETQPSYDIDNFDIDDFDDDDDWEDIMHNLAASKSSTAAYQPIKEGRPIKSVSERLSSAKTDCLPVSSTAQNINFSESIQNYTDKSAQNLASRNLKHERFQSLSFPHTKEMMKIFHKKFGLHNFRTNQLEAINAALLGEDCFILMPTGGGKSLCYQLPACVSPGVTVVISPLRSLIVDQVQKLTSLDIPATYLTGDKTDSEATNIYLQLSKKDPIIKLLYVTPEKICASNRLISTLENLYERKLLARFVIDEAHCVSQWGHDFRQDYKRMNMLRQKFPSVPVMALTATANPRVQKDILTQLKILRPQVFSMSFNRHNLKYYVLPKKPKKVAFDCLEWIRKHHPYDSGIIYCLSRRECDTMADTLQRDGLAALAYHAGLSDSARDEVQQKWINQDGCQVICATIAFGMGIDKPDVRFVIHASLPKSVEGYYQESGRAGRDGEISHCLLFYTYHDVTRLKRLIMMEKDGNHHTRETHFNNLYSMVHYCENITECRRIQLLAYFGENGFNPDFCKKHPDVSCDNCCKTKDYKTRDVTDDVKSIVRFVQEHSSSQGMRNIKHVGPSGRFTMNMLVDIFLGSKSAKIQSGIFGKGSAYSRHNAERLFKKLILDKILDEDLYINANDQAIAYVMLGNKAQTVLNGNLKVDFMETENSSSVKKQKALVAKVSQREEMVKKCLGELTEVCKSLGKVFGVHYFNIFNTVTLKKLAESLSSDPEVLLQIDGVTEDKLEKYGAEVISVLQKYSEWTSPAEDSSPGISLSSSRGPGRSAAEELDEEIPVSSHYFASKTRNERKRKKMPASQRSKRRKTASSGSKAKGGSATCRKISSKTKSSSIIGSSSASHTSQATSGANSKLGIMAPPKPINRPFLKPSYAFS
Method in brief: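 BLM 50 nM in 25 mM Tris-HCl pH 8.0, 5 mM NaCl, 2 mM MgCl2, 1 mM DTT, 0.01% Tween-20, 2.5 ug/ml poly(dI-dC); 15 min cpd preinc, RT. Start: 200 nM forked DNA + 2 mM ATP (final). TAMRA read, 2 reads 2 h apart.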

Structure (SMILES) | Potency
O=c1n(CCCN2CCN(c3cccc(Cl)c3)CC2)nc2ccccn12 | inactive
CC(C[N+](C)(C)C)OC(N)=O (stereo not given) | inactive
CC(C)(C)NCC(O)c1ccc(O)c(CO)c1 (stereo not given) | inactive
CC(C)NCC(O)COc1ccc(COCCOC(C)C)cc1 (stereo not given) | inactive
CC(C)(Sc1ccc(CCN(CCCCC2CCCCC2)C(=O)NC2CCCCC2)cc1)C(=O)O | 28.2 µM (active)

test system: not listed separately; test: Cytometric Cell-Based qHTS for Inhibitors of the mTORC1 Signaling Pathway in MEF (Tsc2-/-, p53-/-) Cells (AID 2660); conditions: mTORC1 pathway cytometry; series mostly up to 38.3 µM;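 also: Tsc2 and p53 null MEFs carrying empty vector with compound for 24 h; percent of cells above a phospho-rpS6 to PI ratio cutoff in each well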
Method in brief: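 Readout: Alexa-488 phospho-rpS6 (Ser235/236) intensity divided by PI intensity, thresholded against 7.5 nM rapamycin wells and reported as % positive cells. PI cell count served as the viability measure. Compound exposure was 24 hrs at 37 degree Celsius.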

Structure (SMILES) | outcome
Nc1ncnc2nc(-c3ccc(N4CCOCC4)nc3)cc(-c3cccc(Br)c3)c12 | inactive
O=C(Nc1nc2ccccc2n1CCN1CCOCC1)c1cccc([N+](=O)[O-])c1 | inactive
NC(N)=NC(=O)c1nc(Cl)c(N)nc1N | inactive
Cc1[nH]c(=O)c(C#N)cc1-c1ccc2nccn2c1 | inactive
O=c1n(CCCN2CCN(c3cccc(Cl)c3)CC2)nc2ccccn12 | inactive
Clc1cccc(Cl)c1NC1=NCCN1 | inactive
N[C@@H]1CONC1=O | inactive
c1ccc([C@H]2CN3CCSC3=N2)cc1 | inactive
CC(C[N+](C)(C)C)OC(N)=O (stereo not given) | inactive
NS(=O)(=O)c1cc2c(cc1Cl)NC=NS2(=O)=O | inactive
CCCC(CCC)C(=O)O | inactive
NC[C@H](O)c1ccc(O)c(O)c1 | inactive
CC(C)(C)NCC(O)c1ccc(O)c(CO)c1 (stereo not given) | inactive
Nc1nc2ccc(OC(F)(F)F)cc2s1 | inactive
O=C1CCc2cc(OCCCCc3nnnn3C3CCCCC3)ccc2N1 | inactive
Cc1cccc(-c2[nH]c(C(C)(C)C)nc2-c2ccc3nccnc3c2)n1 | inactive
Nc1nc2c(ncn2COCCO)c(=O)[nH]1 | inactive
O=C(O)COCCN1CCN(C(c2ccccc2)c2ccc(Cl)cc2)CC1 (stereo not given) | inactive
Cn1cnc([N+](=O)[O-])c1Sc1ncnc2nc[nH]c12 | inactive
Cc1oncc1C(=O)Nc1ccc(C(F)(F)F)cc1 | inactive
Cc1ccc(N(CC2=NCCN2)c2cccc(O)c2)cc1 | inactive
C[C@]12CCC(=O)C=C1CC[C@@H]1[C@@H]2[C@@H](O)C[C@@]2(C)[C@H]1CC[C@]2(O)C(=O)CO | inactive
OC(CCN1CCCCC1)(c1ccccc1)C1CC2C=CC1C2 (stereo not given) | inactive
CC(C)NCC(O)COc1ccc(COCCOC(C)C)cc1 (stereo not given) | inactive
NNCCc1ccccc1 | inactive
CC(C)(Sc1ccc(CCN(CCCCC2CCCCC2)C(=O)NC2CCCCC2)cc1)C(=O)O | inactive
